CR mimetic SO: lowers age-related superoxide in aged yeast cells | superoxide response (% of plate mean), % at 10 µM | S. cerevisiae aged cells, superoxide DHE fluorescence; active compounds read low | hit rate 0.18% among 330,000;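 active means superoxide response under a set limit, about three screen SD below normal, cut at about 65% in these data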;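 further: yeast aged for seven days with compound at 30 °C before DHE staining; 100% = average MFI of all compound-treated wells on the plate with controls excluded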
GRIN3A LBD mod: modulators (binders) of human NR3A ligand-binding domain; NR3A LBD differential scanning fluorimetry, Tm shift; 0% = protein alone, 100% = glycine-bound protein; Tm shift relative to glycine control, % at 25 µM; hit rate 2.5% among 340,000; AID 1259313;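 active means melting temperature shift of at least 10% of the positive control shift, at one fixed dose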
NALP1 yeast inh: blocks the NALP1 inflammasome reconstituted in yeast | S. cerevisiae NALP1/ASC/caspase-1 growth, X-gal OD620, 72 h | inhibition, % at 10 µM | hit rate 0.61% among 280,000 | AID 2071; in the data active means inhibition mostly above about 24%, no sharp cut-off; inactive means mostly below about 32%
UBC13 inh: inhibitors of human UBC13 polyubiquitin chain formation; P61088; TR-FRET; inhibition, % at 20 µM; hit rate 0.47% among 330,000; AID 485273; in the data active means inhibition above about 45%, passing the limit was not always enough
Target sequence (P61088 whole entry, looked up): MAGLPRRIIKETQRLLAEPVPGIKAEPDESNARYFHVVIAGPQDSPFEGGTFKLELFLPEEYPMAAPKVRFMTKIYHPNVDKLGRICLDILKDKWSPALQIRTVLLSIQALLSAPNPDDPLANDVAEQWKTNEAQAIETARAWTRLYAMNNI
dFosB act-1: mouse delta FosB homodimer activation | hit rate 0.99% among 340,000 | activation, % at 25 µM | AID 493131 | P13346 | purified delta FosB, TAMRA-CDK5 oligo fluorescence polarization; percent of positive-control signal above neutral wells;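 active means mean activation above about 17%, with every replicate also reaching it, limit read from the data, passing the limit was not always enough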
dFosB act-2: enhances mouse delta FosB homodimer binding to DNA; shares compounds with dFosB act-1; AID 588690; 2,400 tested, under 10 active; activation, % at 24.9 µM; purified delta FosB, TAMRA-CDK5 oligo fluorescence polarization; normalised: neutral wells 0, positive control 100;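 active means highest replicate activation at or above 34% and every replicate reaching that threshold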;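 further: higher polarization means more probe DNA bound by delta FosB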
* marks the source's active call; other numbers are inactive results; / = not tested or not shown. Hits are enriched below; roughly 4.3% of the tested compounds scored in any of these assays.

SMILES	CR mimetic SO	GRIN3A LBD mod	NALP1 yeast inh	UBC13 inh	dFosB act-1	dFosB act-2
O=C1CC(C(=O)Nc2ccccc2)S/C(=N\N=C\c2ccco2)N1 (configuration not stated)	87	3	24	-1	28*	5
CC1=CC(C)(C(Cl)Cl)C(C)=CC1=O (configuration not stated)	102	-1	-66	0	-5	/
CCOc1ccc(-c2c(C(=O)N/N=C/c3sccc3C)nnn2-c2nonc2N)cc1	89	0	14	-6	22*	-1
Cc1c(C(=O)Nc2cc(F)cc(F)c2)cnn1-c1ccccc1	93	2	24	-9	-6	/
COc1cc(/C=C2\SC(=O)N(CC(=O)Nc3cccc(C)c3)C2=O)ccc1OC(C)C(=O)O (configuration not stated)	84	-2	/	-12	1	/
COc1ccc([C@H]2CC(=O)C=C(c3ccnc4ccc(Cl)cc34)C2)cc1	99	-6	/	8	4	/
COc1cccc(NC(=O)Nc2nnc(Cc3ccc(F)cc3)s2)c1	140	0	12	6	29*	-1
O=C(Nn1c(C2CCCCC2)nc2ccccc2c1=O)c1ccc([N+](=O)[O-])cc1Cl	108	1	31	-13	43*	3
CC(=O)Nc1ccc(/C(C)=N/NC(=O)c2ccc(COc3ccccc3Cl)o2)cc1	102	0	/	-10	31*	-2
COc1ccccc1CCC(=O)OCC(=O)Nc1ccc2[nH]c(=O)[nH]c2c1	101	0	/	0	6	/
COc1ccc(NC(=O)CN2CCN(S(=O)(=O)c3cccs3)CC2)cc1Cl	98	0	/	17	-13	/
Cc1ccc(CSC2=Nc3ccccc3C3=NC(=O)CN23)cc1	97	-3	-16	0	-25	/
Cc1ccc(-c2nnn(CC(=O)Nc3ccc(S(=O)(=O)N4CCC(C)CC4)cc3)n2)cc1	125	55*	22	-4	68*	7
Cc1onc(-c2ccccc2)c1C(=O)NC(=S)NNC(=O)c1cc(-c2ccc(F)cc2)n[nH]1	103	10	/	4	29*	-1
O=C(CN1CCN(CCN2C(=O)c3cccc4cccc(c34)C2=O)CC1)c1ccc(F)cc1	90	-1	27	11	33*	2
Cc1ccc(-c2cc(C(=O)N/N=C/c3c(C)nn(C)c3C)c3ccccc3n2)cc1C	98	-4	-8	19	43*	1
COc1ccc(-n2c(SCC(=O)Nc3cc(C)on3)nc3c(c2=O)SCC3)cc1	98	-3	-16	-3	2	/
CN(C(=O)c1ccccc1)C1c2c(ccc3ccccc23)OCC1CO (configuration not stated)	104	3	0	4	1	/
COc1ccc(-c2nc3ccc(N4CCN(C)CC4)cc3c(=O)[nH]2)cc1	99	0	-6	-2	-14	/
CNC(=O)/C(C#N)=C/c1cn(CC(=O)NCc2ccco2)c2ccccc12	95	1	7	-11	-3	/
CC(=O)c1ccc(S(=O)(=O)Nc2ccccc2C(=O)NC2CC2)cc1	87	0	/	10	0	/
COc1cc(NC(=O)CSCC(=O)Nc2cc(OC)cc(OC)c2)cc(OC)c1	101	-1	/	-2	/	/
O=C(Nc1cccc(O)c1)c1cc(-c2ccc3c(c2)OCO3)on1	112	0	5	6	33*	0
Cc1cc(C)c2nc(/N=C(\N)NC(=O)Nc3ccccc3)nc(C)c2c1	97	2	34	6	52*	1
COc1ccc(NC(=O)Cn2nnc(C(=O)NCc3cccs3)c2N)cc1OC	102	0	28	-8	6	/
Clc1ccc(C2=NNC(=NCc3ccc4c(c3)OCO4)SC2)cc1	100	-7	48	/	-1	/
O=C(Nc1ccccc1)OCCOc1ccccc1Br	89	7	19	2	4	/
O=C1COc2ccc(C(=O)COC(=O)/C=C/c3cccc(F)c3)cc2N1	96	-1	24	-11	80*	4
Cc1c(N=C2N=C(NC(=O)Nc3ccc(Cl)cc3)c3ccccc32)c(=O)n(-c2ccccc2)n1C	86	2	-4	-13	38*	-30
C#CCOCCOCCOCCNc1nc(N2CCN(C(=O)[C@H](CCC(=O)O)n3cc(C(N)CC(C)C)nn3)CC2)nc(N2CCN(C(=O)[C@H](Cc3ccc(O)cc3)n3cc(C(N)CC(C)C)nn3)CC2)n1 (some centres not stated)	103	-1	12	2	-13	/
